Consider 10 compounds from PubChem BioAssay (Tox21).

Assay [1] is described as follows: qHTS assay to identify small molecule agonists of the sonic hedgehog signaling (Shh) pathway (AID 1259368).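 Also: NIH/3T3-derived 3T3Gli1-Luc cells carrying a stable Gli1-driven firefly luciferase reporter; series mostly up to about 92 µM; nearly all actives have a fitted effect of over 15% in size.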 Put shortly:
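Cells of a mouse NIH/3T3 clone stably expressing luciferase under the Gli1 transcriptional response element are exposed to test chemicals for 24 hr at 37 C. Pathway activation is detected as a rise in luminescence.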

Assay [2] is described as follows: qHTS assay to identify small molecule antagonists of the sonic hedgehog signaling (Shh) pathway (AID 1259369). Also: nearly all actives have a fitted effect of over 45% in size. Put shortly:
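Cells are plated and held 4hr at 37 C, compounds (DMSO) are pinned in, conditioned medium is added to stimulate the pathway, and after 24hr luciferase reagent is added for 30min before luminescence is read.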
A general note: Quantitative high-throughput screening tests each substance at several concentrations.

A short description of assay [3]: qHTS assay to identify small molecule agonists of the androgen receptor (AR) signaling pathway in the presence of an antagonist - cell viability counter screen (AID 1259379; active = well fitted curve in the direction sought with a large enough effect in the repeat runs; an effect the other way counts as inactive or inconclusive;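 also: MDA-kb2 human breast cancer cells carrying an MMTV luciferase reporter; series mostly up to about 92 µM; nearly all actives have a fitted effect of over 25% in size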). Put shortly:
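Cytotoxicity is assessed by CellTiter-Fluor in MDA-kb2 cells carrying an MMTV-driven luciferase reporter. Cells receive 3.0uM nilutamide plus compounds at 15 concentrations and incubate 16 hr at 37C without CO2 before fluorescence reading.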

The nature of assay [4]: qHTS assay to identify small molecule agonists of the estrogen receptor beta (ER-beta) signaling pathway - cell viability counter screen (AID 1259380; active = well fitted curve in the direction sought with a large enough effect in the repeat runs; an effect the other way counts as inactive or inconclusive; also: nearly all actives have a fitted effect of over 30% in size). Put shortly: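 Cytotoxicity is measured in parallel with the reporter screen: after 16 hr compound exposure at 37C and a 2 hr LiveBLAzer step, CellTiter-Glo is added to the same ER-beta-UAS-bla HEK293T wells and luminescence read after 30 min.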

The target of assay [5] is Estrogen receptor (Homo sapiens) (UniProt P03372). Kind of assay: qHTS assay to identify small molecule agonists of the estrogen receptor alpha (ER-alpha) signaling pathway in the presence of an antagonist (AID 1259383). Also: top concentration of the series differs between compounds; nearly all actives have a fitted effect of over 15% in size. Put shortly: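 Agonist-mode confirmation in the presence of the ER antagonist ICI-182,780 at 10.0nM final. Breast-derived VM7Luc4E2 reporter cells were exposed to compounds for 22hr, and ERE-driven luciferase was quantified by luminescence.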

Assay [6] in a line: qHTS assay to identify small molecule agonists of the estrogen receptor alpha (ER-alpha) signaling pathway in the presence of an antagonist - cell viability counter screen (AID 1259386; active = well fitted curve in the direction sought with a large enough effect in the repeat runs; an effect the other way counts as inactive or inconclusive;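 also: series mostly up to about 92 µM; cells exposed to compounds for 22 h at 37 °C before the viability read; nearly all actives have a fitted effect of over 30% in size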). Put shortly:
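Cytotoxicity was measured in parallel with the ERE-luciferase agonist screen, in the same wells. The cells were VM7Luc4E2, which endogenously express ER-alpha, and treatment was with compounds plus 10.0nM ICI-182,780 for 22hr.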

For assay [7], the target named is Progesterone receptor (Homo sapiens) (UniProt P06401). Kind of assay: qHTS assay to identify small molecule agonists of the progesterone receptor (PR) signaling pathway (AID 1346784). Also: nearly all actives have a fitted effect of over 30% in size. Also: potency is read from the fitted curve at half-maximal effect. Put shortly:
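The screen uses PR-UAS-bla HEK 293T cells in charcoal-stripped serum (2%). Compounds are applied for 16 hr at 37C after a 6 hr pre-incubation, and reporter activity is detected with a FRET beta-lactamase substrate after 2 hr at room temperature.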

Assay [8] has the same target. In words: qHTS assay to identify small molecule antagonists of the progesterone receptor (PR) signaling pathway (AID 1346795; active = well fitted inhibition curve with a large enough effect in the signal ratio in the repeat runs, not every such curve was filed as active; the % refers to the signal ratio). Put shortly: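 After 6 hr plating at 37C in 2% stripped-serum medium, PR-UAS-bla HEK293T cells got compounds, then 1 nM R5020. Sixteen hours later, LiveBLAzer substrate was applied for 2 hr at room temperature and fluorescence was recorded.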

Assay [9] in a line: qHTS assay to identify small molecule agonists of the progesterone receptor (PR) signaling pathway - cell viability counter screen (AID 1346799). Also: nearly all actives have a fitted effect of over 45% in size. Also: potency is read from the fitted curve at half-maximal effect. Put shortly: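 Viability was scored by ATP luminescence (CellTiter-Glo, 30 min, room temperature) in the same wells used for the reporter readout, after 16 hr compound exposure of PR-UAS-bla HEK293T cells.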
Assay [10] in a line: qHTS assay to identify small molecule antagonists of the TGF-beta/Smad signaling pathway - cell viability counter screen (AID 1346824; active = well fitted curve in the direction sought with a large enough effect in the repeat runs; an effect the other way counts as inactive or inconclusive; also: nearly all actives have a fitted effect of over 50% in size). Put shortly:
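SBE-bla HEK 293T cells were plated overnight at 37 C, then given compounds in DMSO plus TGF-beta1 (added as 0.25 ng/mL solution) for 5 hr. After the bla read, CellTiter-Glo was added to the same wells and luminescence read after 30 min at room temperature.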

A short description of assay [11]: qHTS assay to identify small molecule agonists of the TGF-beta/Smad signaling pathway - cell viability counter screen (AID 1346829; active = well fitted curve in the direction sought with a large enough effect in the repeat runs; an effect the other way counts as inactive or inconclusive; also: top concentration of the series differs between compounds; nearly all actives have a fitted effect of over 45% in size). Put shortly:
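In parallel with the Smad reporter read, viability of HEK 293T cells stably carrying SBE-bla is quantified by ATP luminescence following 5 hr compound treatment.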

Assay [12] can be described thus: qHTS assay to identify small molecule agonists of the TGF-beta/Smad signaling pathway (AID 1346859; active = well fitted activation curve with a large enough effect in the signal ratio in the repeat runs, not every such curve was filed as active; the % refers to the signal ratio; also: series mostly up to about 77 µM). Put shortly:
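Dual-wavelength fluorescence (460/530 nm emission) quantified beta-lactamase expression under the Smad binding element in HEK 293T cells following 5 hr compound treatment at 37 C.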

The target of assay [13] is Thyrotropin-releasing hormone receptor (Homo sapiens) (UniProt P34981). Kind of assay: qHTS assay to identify small molecule antagonists of the thyrotropin-releasing hormone receptor (TRHR) signaling pathway (AID 1346877; active = well fitted inhibition curve with a large enough effect in the repeat runs, not every such curve was filed as active; also: series mostly up to about 51 µM). Put shortly: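 Antagonism is measured as suppression of the calcium response to 1 nM TRH in TRHR-HEK293 cells that have been dye-loaded for 2 h at 37 °C after overnight plating. Each compound is tested at 15 concentrations in triplicate.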

Assay [14] is described as follows: qHTS assay to identify small molecule antagonists of the estrogen receptor beta (ER-beta) signaling pathway - cell viability counter screen (AID 1259382; active = well fitted curve in the direction sought with a large enough effect in the repeat runs; an effect the other way counts as inactive or inconclusive;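 also: HEK293T cells carrying ER-beta-UAS-bla reporter stimulated with estradiol; series mostly up to about 92 µM; nearly all actives have a fitted effect of over 55% in size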). Put shortly: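 Cytotoxicity counter screen multiplexed with the beta-lactamase antagonist assay: GripTite HEK293T ER-beta-bla cells were treated 16 hr with test chemicals in the presence of 1nM 17-beta-estradiol, and viability was measured by CellTiter-Glo.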

The nature of assay [15]: qHTS assay to identify small molecule agonists or antagonists of the thyroid stimulating hormone receptor (TSHR) signaling pathway - wild type cell line counter screen (AID 1259384). Put shortly: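 Wild-type HEK293 cells were plated 18 h at 37 C/5% CO2, pin-dosed with compound plus Ro20-1724 medium, held 30 min at room temperature, then given cAMP-d2 and anti-cAMP-cryptate; fluorescence was read after 1 h. Fifteen concentrations, triplicate.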

Assay [16] is described as follows: qHTS assay to identify small molecule antagonists of the progesterone receptor (PR) signaling pathway - cell viability counter screen (AID 1346798; active = well fitted curve in the direction sought with a large enough effect in the repeat runs; an effect the other way counts as inactive or inconclusive; also: series mostly up to about 92 µM; nearly all actives have a fitted effect of over 50% in size). Put shortly: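 Viability was determined by ATP-based luminescence (CellTiter-Glo) in PR-UAS-bla HEK293T cells cultured in 2% charcoal-stripped serum and incubated 16 hr with compounds under R5020 stimulation.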
In assay [17] the target is Thyrotropin receptor (Homo sapiens) (UniProt P16473). Kind of assay: qHTS assay to identify small molecule antagonists of the thyroid stimulating hormone receptor (TSHR) signaling pathway (AID 1259385). Also: nearly all actives have a fitted effect of over 20% in size. Put shortly: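 TSHR-HEK293 cells were plated and held 18 h at 37C/5% CO2, then given compound plus Ro20-1724 and stimulated with TSH at 1.5 ng/mL final. After 30 min at room temperature, cAMP was detected with cAMP-d2/anti-cAMP-cryptate (1 h) by fluorescence.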

Assay [18] concerns the target Androgen receptor (Homo sapiens) (UniProt P10275). In words: qHTS assay to identify small molecule agonists of the androgen receptor (AR) signaling pathway in the presence of an antagonist (AID 1259381). Also: nearly all actives have a fitted effect of over 15% in size. Put shortly:
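Agonist-mode confirmation screen: human MDA-kb2 cells stably expressing luciferase under an MMTV promoter bearing AR and GR response elements, co-treated with 3.0uM nilutamide (final). Luminescence measured after 16hr compound incubation.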

Unmarked numbers belong to inactive results. Inconclusive results are not listed. Calls of active or inactive are those of the source. Unless noted, calls follow the shape of the full dose curve.

Estrogen receptor (Homo sapiens), sequence (P03372 whole entry, looked up): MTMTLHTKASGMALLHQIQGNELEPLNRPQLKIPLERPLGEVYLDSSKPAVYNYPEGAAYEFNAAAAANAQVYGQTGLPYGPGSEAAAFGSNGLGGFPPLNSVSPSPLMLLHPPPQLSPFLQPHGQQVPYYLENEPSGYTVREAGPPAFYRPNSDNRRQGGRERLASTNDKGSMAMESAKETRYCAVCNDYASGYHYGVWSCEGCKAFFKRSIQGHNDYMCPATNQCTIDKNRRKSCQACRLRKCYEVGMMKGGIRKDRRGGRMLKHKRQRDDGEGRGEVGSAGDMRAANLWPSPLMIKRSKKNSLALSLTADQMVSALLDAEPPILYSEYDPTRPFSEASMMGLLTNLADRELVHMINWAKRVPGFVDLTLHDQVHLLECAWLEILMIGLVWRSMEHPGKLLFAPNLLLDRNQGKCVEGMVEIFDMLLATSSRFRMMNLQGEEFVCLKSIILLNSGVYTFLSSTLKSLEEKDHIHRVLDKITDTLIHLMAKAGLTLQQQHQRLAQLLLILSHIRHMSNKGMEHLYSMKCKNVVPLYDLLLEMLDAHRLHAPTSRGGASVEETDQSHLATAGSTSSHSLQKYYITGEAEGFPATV
Thyrotropin-releasing hormone receptor (Homo sapiens), sequence (P34981 whole entry, looked up): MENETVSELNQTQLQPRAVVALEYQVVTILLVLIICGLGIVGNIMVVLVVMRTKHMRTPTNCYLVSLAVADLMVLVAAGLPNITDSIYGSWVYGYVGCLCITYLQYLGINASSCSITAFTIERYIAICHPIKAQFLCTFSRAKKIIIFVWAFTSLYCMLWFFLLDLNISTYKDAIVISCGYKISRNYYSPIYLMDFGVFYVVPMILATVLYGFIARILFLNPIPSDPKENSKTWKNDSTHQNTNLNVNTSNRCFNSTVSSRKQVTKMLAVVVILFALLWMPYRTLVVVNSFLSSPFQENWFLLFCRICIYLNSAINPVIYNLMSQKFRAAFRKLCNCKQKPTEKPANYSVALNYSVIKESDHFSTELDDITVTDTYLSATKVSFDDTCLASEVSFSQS
Thyrotropin receptor (Homo sapiens), sequence (P16473 whole entry, looked up): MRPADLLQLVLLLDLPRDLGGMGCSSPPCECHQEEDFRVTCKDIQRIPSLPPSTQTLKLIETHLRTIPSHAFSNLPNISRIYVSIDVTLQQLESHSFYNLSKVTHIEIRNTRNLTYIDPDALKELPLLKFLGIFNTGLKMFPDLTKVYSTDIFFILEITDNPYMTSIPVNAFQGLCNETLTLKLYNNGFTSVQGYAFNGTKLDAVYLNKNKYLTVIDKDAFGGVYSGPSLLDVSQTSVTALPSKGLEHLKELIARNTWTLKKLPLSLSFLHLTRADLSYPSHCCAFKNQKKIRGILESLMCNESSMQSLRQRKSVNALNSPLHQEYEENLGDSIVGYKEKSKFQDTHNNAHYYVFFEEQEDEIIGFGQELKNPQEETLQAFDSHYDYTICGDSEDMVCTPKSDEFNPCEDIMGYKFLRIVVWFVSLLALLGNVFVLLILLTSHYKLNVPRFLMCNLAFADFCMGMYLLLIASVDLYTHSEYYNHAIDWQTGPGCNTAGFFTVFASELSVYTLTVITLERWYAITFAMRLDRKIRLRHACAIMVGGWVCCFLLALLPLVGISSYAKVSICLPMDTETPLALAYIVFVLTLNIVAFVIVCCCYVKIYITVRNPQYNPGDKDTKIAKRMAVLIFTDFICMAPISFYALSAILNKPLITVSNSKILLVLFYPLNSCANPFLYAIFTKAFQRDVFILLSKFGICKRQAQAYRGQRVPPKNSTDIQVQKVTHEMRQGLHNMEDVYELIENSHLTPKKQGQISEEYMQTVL
Progesterone receptor (Homo sapiens), sequence (P06401 whole entry, looked up): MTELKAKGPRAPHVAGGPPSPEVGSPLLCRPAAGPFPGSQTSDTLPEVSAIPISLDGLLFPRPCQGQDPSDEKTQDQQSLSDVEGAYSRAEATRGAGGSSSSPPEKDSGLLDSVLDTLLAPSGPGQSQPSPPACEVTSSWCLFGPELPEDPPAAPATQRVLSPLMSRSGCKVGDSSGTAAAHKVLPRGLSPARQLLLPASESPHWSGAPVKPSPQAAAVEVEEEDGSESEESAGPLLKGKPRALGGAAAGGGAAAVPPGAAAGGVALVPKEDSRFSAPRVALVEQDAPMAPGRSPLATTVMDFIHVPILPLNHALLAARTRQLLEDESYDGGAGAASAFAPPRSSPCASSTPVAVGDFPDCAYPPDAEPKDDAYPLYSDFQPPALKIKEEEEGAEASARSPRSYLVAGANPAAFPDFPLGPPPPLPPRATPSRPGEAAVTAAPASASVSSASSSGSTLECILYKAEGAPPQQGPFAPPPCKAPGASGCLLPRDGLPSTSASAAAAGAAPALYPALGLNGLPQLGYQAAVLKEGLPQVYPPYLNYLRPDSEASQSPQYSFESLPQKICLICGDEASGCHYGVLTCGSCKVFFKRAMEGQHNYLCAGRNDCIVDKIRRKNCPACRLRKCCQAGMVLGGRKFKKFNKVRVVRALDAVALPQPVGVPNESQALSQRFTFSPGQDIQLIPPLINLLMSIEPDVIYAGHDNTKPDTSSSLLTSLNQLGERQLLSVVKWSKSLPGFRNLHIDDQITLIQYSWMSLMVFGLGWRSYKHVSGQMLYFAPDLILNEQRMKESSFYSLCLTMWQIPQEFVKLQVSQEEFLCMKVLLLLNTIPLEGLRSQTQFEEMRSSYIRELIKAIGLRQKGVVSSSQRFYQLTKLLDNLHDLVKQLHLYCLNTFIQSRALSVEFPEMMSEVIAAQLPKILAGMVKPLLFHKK
Androgen receptor (Homo sapiens), sequence (P10275 whole entry, looked up): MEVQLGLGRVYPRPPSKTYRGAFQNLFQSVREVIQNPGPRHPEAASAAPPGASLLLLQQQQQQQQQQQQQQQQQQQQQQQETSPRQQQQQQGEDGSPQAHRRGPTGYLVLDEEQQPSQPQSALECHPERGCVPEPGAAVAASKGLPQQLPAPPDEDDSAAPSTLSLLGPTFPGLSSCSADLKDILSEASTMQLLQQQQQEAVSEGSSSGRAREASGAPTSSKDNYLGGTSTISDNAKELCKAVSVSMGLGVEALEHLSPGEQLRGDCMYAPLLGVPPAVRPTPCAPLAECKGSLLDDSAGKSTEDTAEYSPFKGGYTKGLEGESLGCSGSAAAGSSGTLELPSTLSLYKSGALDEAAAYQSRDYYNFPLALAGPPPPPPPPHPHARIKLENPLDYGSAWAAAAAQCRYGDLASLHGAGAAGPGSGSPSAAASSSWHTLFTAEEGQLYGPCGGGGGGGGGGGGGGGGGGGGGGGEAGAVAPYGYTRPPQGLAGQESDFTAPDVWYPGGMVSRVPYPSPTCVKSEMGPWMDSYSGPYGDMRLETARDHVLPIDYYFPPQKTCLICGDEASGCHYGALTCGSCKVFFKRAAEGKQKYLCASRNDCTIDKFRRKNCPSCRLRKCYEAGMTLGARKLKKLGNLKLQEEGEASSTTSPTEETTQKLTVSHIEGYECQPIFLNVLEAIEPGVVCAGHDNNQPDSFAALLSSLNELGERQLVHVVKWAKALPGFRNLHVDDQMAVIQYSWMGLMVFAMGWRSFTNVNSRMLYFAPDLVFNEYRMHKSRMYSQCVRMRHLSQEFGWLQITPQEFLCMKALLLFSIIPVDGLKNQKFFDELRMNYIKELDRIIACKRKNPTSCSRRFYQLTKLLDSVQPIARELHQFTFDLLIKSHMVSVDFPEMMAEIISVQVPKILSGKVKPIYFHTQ

Take `CC(C)=CCC/C(C)=C/C(=O)O`: the Potency entry in assay [1], in [2], in [3], in assay [4], in assay [5] and in assay [7] was “inactive” each time. In addition, the Potency result in assay [8] and in [9] was “inactive” in each case. In addition, the result in assay [6], in assay [10], in assay [11], in [12] and in assay [13] was inactive.

For `CC1=CC(C)C(C=O)C(C)C1` (stereo not given), the Potency entry in assay [1], in assay [2], in assay [3], in [4], in assay [14] and in assay [5] was “inactive” in each case. Further, the Potency result in assay [7] and in [9] was “inactive” throughout. Also, the result in [15], in [6], in assay [10], in [11] and in assay [12] was inactive.

For `CC(C)c1cccc(C(C)C)c1N`, the Potency result in assay [1], in assay [2], in [3], in [4], in assay [14] and in [5] was “inactive” throughout. Moreover, the Potency result in [7], in assay [8], in assay [16] and in [9] was “inactive” in each case. Moreover, the outcome in assay [6], in [10], in [12] and in [13] was inactive.

Regarding `CC/C=C\CCCCO`, the Potency entry in assay [1], in assay [2], in [3], in assay [4], in assay [14] and in [5] was “inactive” each time. Also, the Potency entry in assay [8], in [16] and in assay [9] was “inactive” throughout. Besides, the outcome in assay [6], in assay [10], in [11], in assay [12] and in assay [13] was inactive.

As for `CO`, the Potency result in assay [1], in [2], in [3], in assay [4], in assay [14] and in assay [17] was “inactive” throughout. The Potency result in [7], in assay [8] and in assay [9] was “inactive” throughout. The outcome in assay [15], in [6], in [10], in [12] and in [13] was inactive.

For `CCCC(C)C(=O)O` (stereo not given), the Potency result in assay [1], in [2], in assay [3], in [5], in assay [17] and in [7] was “inactive” throughout. Also, the Potency entry in [8] was “inactive”. Moreover, the compound was called inactive in assay [15], in assay [6], in assay [10], in assay [11], in assay [12] and in [13]. Further, the Potency in assay [9] is 18.5 µM (active).

Regarding `CCC(=O)c1cccc(Cl)c1`, the Potency entry in assay [1], in assay [2], in assay [3], in assay [14], in [17] and in [8] was “inactive” in each case. The Potency result in [16] was “inactive”. Moreover, the compound was called inactive in [15], in assay [6], in assay [10], in assay [12] and in assay [13]. The Potency in assay [7] is 1.97 µM (active).

As to `C1C2OC2C2C1C1CC2C2OC12` (stereo not given), the Potency entry in assay [1], in assay [2], in assay [3], in assay [4], in assay [14] and in [7] was “inactive” throughout. Also, the Potency result in [8], in assay [16] and in [9] was “inactive” each time. The compound was called inactive in assay [10], in assay [11], in assay [12] and in assay [13].

With `CCCCCCCCN(C)CCCCCCCC`, the Potency entry in [1], in [2], in assay [3], in assay [18], in assay [14] and in assay [5] was “inactive” throughout. Further, the Potency result in assay [17], in assay [7], in assay [8], in assay [16] and in [9] was “inactive” in each case. The outcome in [15], in assay [10], in assay [11] and in assay [12] was inactive.

For `CCOC(=O)[C@H](CCc1ccccc1)N[C@@H](C)C(=O)N1CCC[C@H]1C(=O)O`, the Potency result in [1], in assay [2], in assay [3], in assay [14], in [17] and in [16] was “inactive” throughout. Also, the Potency result in assay [9] is “inactive”. Also, the compound was called inactive in assay [15], in assay [10], in assay [11], in assay [12] and in [13].
